Measured values as given in PubChem BioAssay (NCI).
The panel holds about 83,000 compounds, 20% with a hit somewhere; the sample as a whole holds those more often.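 Activity criterion: percent growth below 10, measured after cells in 96-well plates were exposed to a single compound concentration for 48 hours.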 Unmarked numbers belong to inactive results. Activity calls are given as the source filed them.

How the values were obtained:
Test in all cases: NCI-60 one-dose screen, 48 h (100 = growth as untreated, 0 = no growth, -100 = all killed)
Details in all cases: 10 µM unless noted
DU-145 prostate = tested on: DU-145 prostate
K-562 leukemia = tested on: K-562 leukemia
MALME-3M melanoma = tested on: MALME-3M melanoma
MDA-MB-231 breast = tested on: MDA-MB-231 breast
RXF 393 renal = tested on: RXF 393 renal
SF-268 CNS = tested on: SF-268 CNS
SF-295 CNS = tested on: SF-295 CNS
SF-539 CNS = tested on: SF-539 CNS
UACC-257 melanoma = tested on: UACC-257 melanoma
M14 melanoma = tested on: M14 melanoma

Row | Structure (SMILES) | growth (DU-145 prostate) | growth (K-562 leukemia) | growth (MALME-3M melanoma) | growth (MDA-MB-231 breast) | growth (RXF 393 renal) | growth (SF-268 CNS) | growth (SF-295 CNS) | growth (SF-539 CNS) | growth (UACC-257 melanoma) | growth (M14 melanoma)
1 | COc1ccccc1P(c1ccccc1OC)c1ccccc1OC | 109% | 107% | 104% | 101% | 102% | 109% | 97.3% | 101% | 78.1% | 101%
2 | COc1ccc(-c2nn(-c3ccc(NC(=O)c4cc(Cl)cc(Cl)c4)cc3)cc2-c2ccncc2)cc1Cl | 76.6% | 12% | 89.9% | 25.1% | -66.8% (active) | 63.5% | -28.5% (active) | 47.8% | 85% | 42.9%
3 | Cc1c(C(C)(C)C)cc(C(C)(C)C)c2c1CN(C)CO2 | 112% | 99.4% | 95.5% | 110% | 122% | 103% | 103% | 103% | 99.5% | 118%
4 | Nc1nc(Cl)cc(NCc2ccc(CNc3cc(Cl)nc(N)n3)cc2)n1 | 96.4% | 47.8% | 182% | 83.1% | 90.9% | 98.2% | 105% | 87.3% | 96% | 133%
5 | Oc1ccccc1/C=N/c1ccccn1 | 129% | 109% | 115% | 106% | 107% | 110% | 121% | 100% | 91.4% | 100%
6 | COc1ccc2c(c1)OC(N)=C(C#N)C2c1ccc(F)c(F)c1 (stereo not given) | 30.4% | 9.04% (active) | 78.4% | 44.5% | -9.6% (active) | 56.7% | 23.1% | 14.6% | 73% | 18.8%
7 | C=C1C(=O)O[C@H]2[C@H]1CC/C(C(=O)NCCOCCOCC(=O)Nc1ccc(OC)c(C(N)=O)c1O)=C\CC[C@@]1(C)O[C@@H]21 | 101% | 82.6% | 86.9% | 100% | 59.6% | 89.4% | 104% | 90.7% | 69.4% | 99.3%
8 | CC(=O)Nc1ccc([I+]c2ccc([N+](=O)[O-])cc2)cc1 | 107% | 69.3% | 43.6% | 113% | 129% | 99.4% | 118% | 101% | 90.4% | 83%
9 | COc1ccc(NC(=O)Nc2ccc(-c3ccc(OC)c(OC)c3)nc2C)cc1 | 72.2% | 73.2% | 44.1% | 40.5% | 58.2% | 59.2% | 102% | 70.6% | 55.5% | 72.1%
10 | O=C(Nc1cccc(-n2ccc3c(NC(=O)c4ccccc4)nccc32)c1)Nc1cc(C(F)(F)F)cc(C(F)(F)F)c1 | 1.14% (active) | 4.23% (active) | 26.2% | -10.5% (active) | -19.4% (active) | 22.1% | -19.2% (active) | -19.3% (active) | 25.2% | -43.8% (active)
11 | Nc1nccc2c1ccn2-c1ccc(NC(=O)Nc2cccc(C(F)(F)F)c2)cc1 | 96.7% | 81.5% | 99.3% | 72.9% | 97.8% | 96.3% | 78.2% | 86.1% | 113% | 91.5%
12 | C=CC(C)(O)CCC1C(=C)CCC2C(C)(C)CCCC12C (stereo not given) | 104% | 97.9% | 101% | 112% | 108% | 94.5% | 99.3% | 106% | 88.1% | 111%
13 | Cc1c(F)cccc1NC(=O)c1sc2nc3c(cc2c1N)CCCCC3 | 69.1% | 12.5% | 55% | 83.6% | 69.5% | 83.4% | 55.3% | 66.9% | 52.3% | 28.2%
14 | CCN(CC)C(=O)C1CCN(C(=O)c2ccccc2)CC1 | 109% | 99.1% | 102% | 105% | 105% | 92.7% | 96.7% | 101% | 103% | 102%
15 | COc1ccc(N)c(S)c1 | 102% | 97.4% | 101% | 86.7% | 111% | 105% | 100% | 101% | 80.5% | 101%
16 | CC1OC(n2c3ccccc3c3c4c(c5c6ccccc6[nH]c5c32)C(=O)N(CCN[C@@H]2CCC[C@H]2N)C4=O)CC(O)C1O (stereo not given in full) | 31.8% | 1.43% (active) | 24.9% | 16.4% | 33.7% | 30.6% | 8.14% (active) | 17.8% | 29.8% | 18.7%
17 | CC12CCC3C(CCC4CC(O)CCC43C)C1C/C(=C/O)C(=O)O2 (stereo not given) | 108% | 102% | 134% | 106% | 99.8% | 101% | 105% | 113% | 92.6% | 105%
18 | CCCCCCCC(=O)SCC/C=C/[C@@H]1CC(=O)NCc2nc(cs2)C2=N[C@@](C)(CS2)C(=O)N[C@@H](C(C)C)C(=O)N1 | 10.9% | 6.8% (active) | 10.8% | 11.4% | -52.8% (active) | 18% | 2.96% (active) | 25% | -19.6% (active) | 15.5%
19 | Cc1nssc1=S | 113% | 93.8% | 102% | 112% | 113% | 106% | 99.7% | 101% | 102% | 88.2%
20 | COc1ccc(/C=C2/C(=O)Nc3cc(Cl)c(-c4csc(N)n4)cc32)cc1 | 67.5% | 13.6% | 75.1% | 27.3% | 59.7% | 58.7% | 52.4% | 37.8% | 82.7% | 29.9%
21 | CNCCCOc1c(Br)cc(CCNC(=O)/C(Cc2ccc(OC)c(Br)c2)=N/O)cc1Br | 61.2% | -21.6% (active) | 1.79% (active) | 26.8% | 45.3% | 53% | 19.8% | 32.1% | 4.02% (active) | -55.9% (active)
22 | COc1ccc(Cn2cc3c(c2-c2cc(OC)c(OC)c(OC)c2)CCc2c(CO)noc2-3)cc1 | 19.4% | 7.1% (active) | 94.8% | 18% | 2.44% (active) | 43% | 14.8% | 3.55% (active) | 64.6% | 7.98% (active)
23 | NS(=O)(=O)c1ccc(-n2nc(-c3ccc(Cl)cc3)ccc2=O)cc1 | 102% | 45.9% | 113% | 118% | 95.6% | 96.5% | -4.7% (active) | 84.4% | 96.6% | 96.2%
24 | CCN(CC)CCNC(=O)c1c(C)[nH]c(/C=C2\C(=O)Nc3cc(NC(=O)NC(=O)c4ccc(OC)cc4F)ccc32)c1C | 97.3% | 10.9% | 108% | 77.8% | 66.4% | 102% | 117% | 94.7% | 111% | 105%
25 | O=C(Nc1ccc(-n2ccc3c(NC(=O)c4ccccc4)ncnc32)cc1)Nc1ccc(Cl)c(Cl)c1 | -12.3% (active) | -39.8% (active) | 7.71% (active) | 26.7% | -18.2% (active) | -20.7% (active) | -8.32% (active) | -22.6% (active) | 8.87% (active) | 12%
26 | CCN(CC)CC(=O)Nc1c(C)cccc1C | 121% | 99.8% | 93.3% | 108% | 102% | 108% | 89.8% | 104% | 108% | 100%
27 | CCCCOc1c(N)cc(Cl)cc1C(=O)OCCN(CC)CC | 116% | 83.9% | 102% | 101% | 125% | 98.6% | 101% | 104% | 78.3% | 107%
